In all, about 2,100 compounds went through this assay and about 590 (28%) were called active. About 42% were inconclusive and are not listed. Calls come from the whole dose curve; as a rule, active = well fitted inhibition curve with a large enough effect; inconclusive = small, poorly fitted or top-dose-only effect; inactive = flat fitted curve, though single readings scatter. The list shows a part of the results.
Potency is the fitted concentration of half-maximal effect.

Sequence of DNA dC->dU-editing enzyme APOBEC-3F (Homo sapiens) (Q8IUX4 whole entry, looked up): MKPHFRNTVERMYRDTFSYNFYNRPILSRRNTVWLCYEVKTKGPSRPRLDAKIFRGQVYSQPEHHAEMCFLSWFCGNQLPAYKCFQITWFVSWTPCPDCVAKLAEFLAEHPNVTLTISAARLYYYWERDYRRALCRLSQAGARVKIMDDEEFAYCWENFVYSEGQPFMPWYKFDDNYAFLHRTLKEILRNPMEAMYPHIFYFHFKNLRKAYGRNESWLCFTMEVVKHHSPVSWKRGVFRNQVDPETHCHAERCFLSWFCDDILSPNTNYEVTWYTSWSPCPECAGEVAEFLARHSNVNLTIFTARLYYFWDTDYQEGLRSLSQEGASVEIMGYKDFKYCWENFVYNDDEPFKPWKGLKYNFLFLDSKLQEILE

The assay has as its target DNA dC->dU-editing enzyme APOBEC-3F (Homo sapiens) (UniProt Q8IUX4). Kind of assay: qHTS for inhibitors of Vif-A3F interactions: Cherry picks.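 For max response: % of control where 0% means no effect; active compounds raise eYFP fluorescence by blocking Vif-driven A3F loss.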 Note: nearly all actives have a fitted effect of over 70% in size. As to conditions: HeLa A3F-eYFP + Vif (tagged APOBEC3F with the HIV-1 protein that degrades it), eYFP fluorescence, 24 h. The gist of the method: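 HeLa cells stably expressing A3F-eYFP plus Vif, cultured overnight, then exposed to compounds at several concentrations for 24 h at 37 deg C. Reduced Vif-driven degradation read as rising eYFP fluorescence (488 nm ex/500-530 nm em) by laser-scanning cytometry; MG132 as positive control.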
Regarding `COc1ccccc1N1CCN(C(=O)c2ccc3ncsc3c2)CC1`, the max response was -21% (inactive).

As to `N#C/C(=C\c1ccc([N+](=O)[O-])o1)c1nc2ccccc2[nH]1`, the Potency is 5.17 µM (active). For `CCN(CC)c1ccc(/C=C/C2=C3C=CC=CC3NC=C2)cc1` (stereo not given), the Potency is 18.4 µM (active).

As for `CN1C2CCC1/C(=C/c1cccn1C)C(=O)/C2=C\c1cccn1C`, the Potency is 16.4 µM (active). `CCc1cccc2cc3c(N)c(C(=O)Nc4ccc(S(=O)(=O)N5CCCC5)cc4)sc3nc12`: the Potency was 2.8 µM (active). With `O=C(CN1c2ccccc2Sc2ccccc21)NNC(=O)Nc1cccc(Cl)c1`, the max response was -28.8% (inactive). As to `Oc1sc(C=Nc2ccccc2)c2ccccc12`, the Potency was 20.6 µM (active). As to `CC[n+]1ccccc1/C=C1\Sc2ccc(C)cc2N1C`, the Potency is 23.1 µM (active). Still for that read-out and setting: the same measure for `CCOC(=O)Nc1cc2c(c(N)n1)N=C(c1ccccc1)CN2`: 0.0259 µM (active). Regarding `NNC(=O)c1cc2sccc2s1`, the max response is -9.98% (inactive). Regarding `CC(C)N1CCc2c(sc(NC(=O)c3cc4cc([N+](=O)[O-])ccc4s3)c2C(N)=O)C1`, the Potency was 20.6 µM (active). In the case of `Cc1ccc(NC(=O)c2ccc(NCc3ccco3)c([N+](=O)[O-])c2)cc1Cl`, the Potency was 16.4 µM (active). Regarding `COc1cc(/C=C2\SC(=S)N(NC(=O)c3ccccc3OC)C2=O)ccc1O`, the max response was -7.76% (inactive). Turning to `CC1(C)CC(=O)C(C=Nc2cc(C(=O)c3ccccc3)ccc2N)=C(O)C1`, the max response was -20.7% (inactive). Still for that read-out and setting: the same measure for `COCCNC(=S)NN=C1CCCCCC1`: 2.16% (inactive). Take `COc1ccc(/C=c2\s/c(=C/C(=O)c3ccc(C)cc3)[nH]c2=O)c(OC)c1`: the Potency was 18.4 µM (active). Still for that read-out and setting: as for `CN(C)c1ccc(/C=C(\C#N)c2nc3ccccc3c(=O)[nH]2)cc1`, the figure is 0.731 µM (active); as for `C=C(C(=O)c1ccccc1)C(C)C(=C)C(=O)c1ccccc1`, 12.5 µM (active). Consider `CN(C)c1ccc(/C=C/c2ccnc3ccc(Br)cc23)cc1`, for which the Potency is 3.66 µM (active).

Take `CC(O)CN(CC(C)O)c1ccc2c(c1)Cc1cc([N+](=O)[O-])ccc1-2` (stereo not given): the Potency was 3.66 µM (active).

Take `Fc1cccc(Cc2c(-c3ccco3)nc3ccc(Br)cn23)c1`: the max response was -28.7% (inactive). As for `CCOC(=O)c1ccc(NC(=O)CSc2nc(-c3ccc(F)cc3)cc(C(F)(F)F)c2C#N)cc1`, the Potency is 18.4 µM (active). For the compound `CCc1ccc(C(=O)NC(=S)Nc2ccc(N3CCOCC3)cc2)cc1`, the max response was -0.0784% (inactive). On the same count and under the same terms, the same measure for `CC1(C)COC(Cn2c3ccccc3c3ccccc32)O1` (stereo not given): -25.3% (inactive); for `COc1cc(-c2nc3ccc(C)cn3c2NCc2ccccc2)ccc1SC1CCCCC1`: -8.35% (inactive); for `C=CCOC(=O)C1=C(C)Nc2nnnn2C1c1cccs1` (stereo not given): -1.29% (inactive). Consider `CCCCCCc1cc2cc(-c3nnc(-c4ccccc4O)o3)c(=O)oc2cc1O`, for which the max response was 6.08% (inactive). Still for that read-out and setting: the same measure for `COC(=O)c1cc(NC(=O)c2ccccc2)c(=O)oc1/C=C/Nc1ccc(Oc2ccccc2)cc1`: -22% (inactive). On to `CCOC(=O)c1c(Nc2ccc(Cl)cc2)sc(/C=C2\C=Nc3ccccc32)c1O`, for which the Potency is 14.6 µM (active). In the case of `Cc1ccc(/C(C#N)=C\c2ccc(N3CCOCC3)o2)cc1`, the Potency was 12.5 µM (active). Still for that read-out and setting: the same measure for `Nc1c(C(=O)N/N=C/c2ccc(F)cc2)oc2nc(-c3ccccc3)cc(-c3ccco3)c12`: 7.9 µM (active). Still for that read-out and setting: the same measure for `Cc1cc(C)c2nc(SCC(=O)N3CC(=O)Nc4ccccc43)c(C#N)cc2c1`: 3.96 µM (active). In the case of `O=C(C[n+]1cccc2cc(Cl)ccc21)c1ccc2ccccc2c1`, the Potency is 18.4 µM (active). In the case of `Cc1ccc(CNC(=O)Cn2cc(C(=O)c3ccc(Cl)cc3)c(=O)c3ccc(C)nc32)cc1`, the max response is -28.8% (inactive). The same measure, in the same setting: the same measure for `COc1cc(/C=C2\SC(=Nc3cccnc3)NC2=O)cc(OC)c1OC`: -8.17% (inactive). In the case of `COc1ccc(/C=C(/C(=O)c2cccs2)N2C=CC=CC2=C(C#N)C#N)cc1`, the max response was -25.3% (inactive).

`Cc1ccccc1NC(=O)CSC1=C(C#N)C(c2ccsc2)CC(=O)N1` (stereo not given): the max response was -7.98% (inactive).

For `COc1ccccc1N1C(=O)c2cccc3c(C(=O)O)ccc(c23)C1=O`, the max response was 1.5% (inactive).

In the case of `CCN(CC)c1ccc(C=NNc2ccc([N+](=O)[O-])cn2)cc1`, the max response was -25.4% (inactive). For the compound `Cc1ccc(NC(=S)Nc2ccccn2)c(C)c1`, the max response was 1.92% (inactive). Same read-out and setting: the same measure for `Fc1cccc(F)c1/C=N/NC(=S)Nc1cccnc1`: -0.429% (inactive); for `C/C(=N\NC(=S)NCc1ccccc1)c1cccs1`: -3.71% (inactive); for `Cc1cc(C)n(S(=O)(=O)/C=C/c2ccccc2)n1`: -7.92% (inactive). Regarding `CCNc1ccc(Br)cc(C(=O)/C=C/c2ccc3c(c2)OCO3)c1=O`, the Potency was 18.4 µM (active). For the compound `O=C(c1ccccn1)C1CCCN(Cc2cn[nH]c2-c2cc3ccccc3o2)C1` (stereo not given), the max response was 1.54% (inactive).

For the compound `CN1CCC(OC(=O)c2cc3cc(Cl)cc(Cl)c3oc2=O)CC1`, the max response is 3.05% (inactive). With `CN1/C(=C\C=C(/C#N)C(=O)Nc2ccccc2F)C(C)(C)c2ccccc21`, the Potency was 20.6 µM (active).

With `Nc1ccccc1/C=C/c1ccnc2ccccc12`, the Potency was 23.1 µM (active). Consider `N#C/C(=C\c1ccc(N2CCOCC2)o1)C(=O)NC1CCCCC1`, for which the Potency was 15.8 µM (active). On to `CC(C)(C)C(=O)Nc1sc2c(c1C#N)CCN(Cc1ccccc1)C2`, for which the max response is -17.1% (inactive). In the case of `O=C(OC12CC3CC(CC(C3)C1)C2)c1ccc(NCc2cc(O)ccc2O)cc1`, the max response was -13.8% (inactive).

In the case of `O=C(c1ccccc1)C1C(=O)c2ccccc2C1=O`, the max response was 2.89% (inactive). Still for that read-out and setting: as for `Cc1cc(N2CCN(C)CC2)ccc1NC(=O)c1c2c(nc3ccccc13)CCN(Cc1ccccc1)C2`, the figure is -29.2% (inactive); as for `O=C(O)c1ccc(N/N=C/C(Br)=C/c2ccccc2)cc1`, -18.2% (inactive); as for `CCOC(=O)c1c(CN(CC)CC)n(-c2ccccc2)c2ccc(O)cc12`, 0.203% (inactive).

As to `COc1ccc(N/C=C/c2nc(SC)nnc2C)cc1`, the max response is -11.1% (inactive).

As for `N=C1S/C(=C\c2ccc(-c3cccc(Cl)c3)o2)C(=O)N1c1nccs1`, the Potency is 18.4 µM (active).

For `CC[n+]1ccc(/C=C2\Sc3ccccc3N2CCCS(=O)(=O)[O-])c2ccccc21`, the max response was -17.2% (inactive). Consider `CC1=CC(C)(C)NC(=S)N1c1ccc2ccccc2c1`, for which the max response was 1.72% (inactive). Consider `CCC(=O)Nc1ccccc1-c1nc2ccccc2n(C(C)C(=O)Nc2ccc(OC)cc2)c1=O` (stereo not given), for which the Potency is 11.6 µM (active).

Values taken from PubChem BioAssay AID651814 (National Center for Advancing Translational Sciences (NCATS), 2012).
